Assay outcomes as filed in PubChem.
M18AAP inhibitor – PfM18AAP inhibitors, malaria aminopeptidase, primary screen, biochemical, QFRET, recombinant enzyme | inhibition, % at 7.35 µM | 1.2% of 290,000 active | H-Glu-NHMec fluorogenic cleavage | AID 1822, 2009;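 active means inhibition above the campaign mean inhibition over all tested compounds plus 3 SD, cut at about 28% in these data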
IDE inh – human IDE inhibitors in live cells, primary screen, fluorescence polarization, HEK cells, FAbetaB substrate. Insulin-degrading enzyme (Homo sapiens), P14735. FAbetaB cleavage. inhibition, % at 5.59 µM. 0.41% of 320,000 active;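 active means percent inhibition above the average of all tested compounds plus 3 SD, set per screening campaign, cut at about 16% in these data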;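 further: IDE supplied by intact live HEK cells; FP after avidin binding of uncleaved biotin substrate so inhibition keeps polarization high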
PolyA inhibitor – polyadenylation inhibitors in yeast reporter cells, primary screen, luminescence, S. cerevisiae | activity score, % at 12 µM | AID 1875, 2009 | S. cerevisiae SKY197-pL101 polyadenylation reporter, beta-gal luminescence; efflux-impaired pdr1/pdr3 knockout yeast; score 100 = 6 SD above DMSO | 0.02% of 300,000 active;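 active means lowest replicate activity score at least 50, where 100 means six control SD above control mean; inconclusive means lowest score under 50 but half or more replicates reach 50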;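 further: yeast exposed to compound for 9 h at 30 °C; higher score means more reporter readthrough which indicates perturbed polyadenylation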
IDE cell activ – human IDE activators in live cells, primary screen, fluorescence polarization, HEK cells, FAbeta-B substrate. Insulin-degrading enzyme (Homo sapiens), P14735. 0.073% of 340,000 active. activation, % at 5.96 µM. FAbeta-B cleavage; 0% vehicle, 100% cell-free pure enzyme wells. AID 493087, 2011;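 active means activation above the mean of all tested compounds plus 3 SD, set per screening campaign, cut at about 17% in these data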
ALR inh – inhibitors of human ALR sulfhydryl oxidase, primary screen, biochemical, H2O2 detection, HRP-luminol luminescence, single point. inhibition, % (no concentration beside the values). purified ALR, DTT oxidation. 3.8% of 290,000 active. FAD-linked sulfhydryl oxidase ALR (Homo sapiens), P55789;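 active means mean replicate inhibition above about 79%, with every replicate also reaching it, limit read from the data; inconclusive means only one of the two criteria met; inactive means mean below limit and not every replicate reaching it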
Target sequence (P55789 whole entry, looked up): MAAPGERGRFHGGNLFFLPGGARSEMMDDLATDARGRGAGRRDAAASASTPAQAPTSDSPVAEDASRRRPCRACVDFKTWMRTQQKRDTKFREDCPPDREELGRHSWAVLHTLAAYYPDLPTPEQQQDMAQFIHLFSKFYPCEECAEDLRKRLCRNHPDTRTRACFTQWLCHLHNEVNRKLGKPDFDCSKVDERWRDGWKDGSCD
CaV13 FRET inh – Primary screen for inhibitors of IQ motif and Ca2+-dependent inactivation inhibitor domain binding in CACNA1D, Förster resonance energy transfer in living cells, …; HEK cells, CFP/YFP FRET ICDI-IQ, plate reader, 10 min; percent FRET-ratio fall versus neutral wells; inhibition, % at 12.3 µM; 0.098% of 340,000 active;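 active means mean replicate inhibition of at least 30% and at least 1% of replicates passing that level; inconclusive means only one of the two criteria is met; inactive means neither criterion is met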
IDE inh confirm – human IDE inhibitors in live cells, confirmation, fluorescence polarization, HEK cells, FAbetaB substrate | shares compounds with IDE inh | FAbetaB cleavage | inhibition, % at 5.59 µM | 51% of 1,200 active;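 active means mean inhibition across triplicate wells above the cutoff set by the earlier primary insulin-degrading enzyme screen, cut at about 16% in these data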
HEK cytotox – cytotoxicity in HEK cells, cytotoxicity control for IDE inhibitor project, cell-based, luminescence; 28% of 1,200 active; inhibition, % at 5.59 µM; shares compounds with IDE inh; AID 449730, 2010; HEK293 cytotoxicity, ATP luminescence; in the data active means inhibition above about 22%
FP fluor counter – fluorescent or optically active artefacts, dose response, artefact control for IDE inhibitor project, biochemical, fluorescence polarization; shares compounds with IDE inh; FP counterscreen for fluorescent artifacts, IDE probe project; IC50, µM; 30 tested, under 10 active; AID 588718, 2011; call rule not given here
Each line names hits and unclear results; the compound was inactive in the other large screens (follow-up assays come after a bar, where shown). In the library only some 4.1% were active in any assay of this set; here they are far more common.

Nn1c(SCC(=O)N2CCOCC2)nnc1-c1ccccc1Cl	none
CC(=O)c1ccc(N2CCN(C(=O)c3cc(-c4ccncc4)nc4ccc(Cl)cc34)CC2)cc1	none
O=C(CCNC(=O)c1ccc([N+](=O)[O-])cc1)NC1CCCc2ccccc21 (stereo not drawn)	none (no result: M18AAP inhibitor, IDE inh, PolyA inhibitor, ALR inh)
O=C(c1cccnc1)C1CCCN(Cc2nc(Cc3ccccc3)no2)C1 (stereo not drawn)	none
O=c1c2cc(F)ccc2sn1-c1ccccc1	IDE inh 60 (no result: M18AAP inhibitor, PolyA inhibitor) | IDE inh confirm 33 | HEK cytotox 83
Cc1ccccc1COc1ccc(/C(O)=C2/C(=O)C(=O)N(CCCn3ccnc3)C2c2ccco2)cc1 (stereo not drawn)	IDE inh 18 (no result: M18AAP inhibitor) | IDE inh confirm inactive | HEK cytotox inactive
C1=C(CCNc2ncnc3c2[nH]c2ccccc23)CCCC1	IDE inh 35 (no result: PolyA inhibitor) | IDE inh confirm inactive | HEK cytotox 87
COc1ccc(/C=C2\SC(=O)NC2=S)cc1OC	IDE inh 68 (no result: ALR inh) | IDE inh confirm inactive | HEK cytotox inactive
O=C(Nc1nnc(COc2ccc(Br)cc2)s1)c1ccco1	none (no result: ALR inh)
COc1nc(OC)nc(Oc2ccc(Cl)cc2[N+](=O)[O-])n1	none
Fc1ccc(OCCOCCN2CCNCC2)cc1	none
Nc1c2c(nc3ccn(-c4ccccc4)c(=O)c13)CCCCC2	IDE inh 18 (no result: CaV13 FRET inh) | IDE inh confirm 19 | HEK cytotox inactive
Cc1sc2ncnc(SCC(=O)N3CCN(C(=O)c4ccco4)CC3)c2c1C	IDE inh 34 (no result: ALR inh) | IDE inh confirm inactive | HEK cytotox inactive
O=C(O)CN1C(=O)/C(=C\c2cn(CC(=O)N3CCOCC3)c3ccccc23)SC1=S	IDE inh 67 | IDE inh confirm 114 | HEK cytotox inactive
Nc1ccc2oc(-c3cccc4ccccc34)nc2c1	ALR inh inconclusive
Cc1ccc(NC(=O)Nc2ccnc(-c3cccnc3)n2)cc1	IDE inh 18, CaV13 FRET inh 43 | IDE inh confirm inactive | HEK cytotox 44
O=C1C2C3CCC(C3)C2C(=O)N1c1ccc2ccccc2c1 (stereo not drawn)	none
Cn1cc(SCC(=O)N2CCOCC2)c2ccccc21	none (no result: ALR inh)
Cc1ccc(S(=O)(=O)N(C)c2ccc(OCC(=O)Nc3nc4ccccc4s3)cc2)cc1	none (no result: CaV13 FRET inh)
Fc1ccc(-c2ccnc(=S)[nH]2)cc1	IDE inh 40, ALR inh 99 | IDE inh confirm inactive | HEK cytotox inactive
COC(=O)Cn1c(=NC(=O)c2cc(OC)cc(OC)c2)sc2cc(OC)ccc21	IDE inh 16 | IDE inh confirm inactive | HEK cytotox inactive
N#Cc1ccc2c(=O)n(-c3ccccc3)sc2c1	none (no result: M18AAP inhibitor, IDE inh, PolyA inhibitor, IDE cell activ, ALR inh)
COc1cccc(NC(=O)N2CCN(c3cccc(C)c3C)CC2)c1	IDE inh 16 (no result: ALR inh) | IDE inh confirm inactive | HEK cytotox inactive
Clc1cccc(CNc2ccn3nc(-c4ccccc4Cl)cc3n2)c1	none (no result: M18AAP inhibitor, IDE inh, PolyA inhibitor, IDE cell activ, ALR inh)
COCCN1C(=O)C(=O)/C(=C(/O)c2ccc(S(=O)(=O)N3CCOCC3)cc2)C1c1ccc(C(C)C)cc1 (stereo not drawn)	none (no result: IDE inh, PolyA inhibitor, IDE cell activ, ALR inh, CaV13 FRET inh)
COc1cc(/C=C2\SC(=N)N(c3ccc4c(c3)OCO4)C2=O)cc(OC)c1O	IDE inh 81 (no result: ALR inh) | IDE inh confirm 72 | HEK cytotox inactive
CC(=O)c1cccc(OCC(=O)N2CCN(c3ccc(C(F)(F)F)cn3)CC2)c1	IDE inh 22 | IDE inh confirm 19 | HEK cytotox inactive
CCN(CC)CCSc1nc2ccccc2n1Cc1ccccc1	none
O=C(NC(=S)NC1CCCCC1)c1ccc(F)cc1	none
C[C@H](CO)N1C[C@H](C)[C@@H](CN(C)S(=O)(=O)c2ccc(C#N)cc2)OCc2cnnn2CCCC1=O	none (no result: M18AAP inhibitor, IDE inh, PolyA inhibitor, IDE cell activ, ALR inh)
CCN1CCN(c2cc(N3CCN(C(=O)c4ccco4)CC3)c3c4c(onc24)-c2ccccc2C3=O)CC1	none (no result: CaV13 FRET inh)
Cc1oc(C)c2c(=O)ccc3c(c12)OC(N)=C(C#N)C3c1ccc(F)cc1 (stereo not drawn)	IDE inh 27 | IDE inh confirm 68 | HEK cytotox inactive
CCOc1ccc(S(=O)(=O)N2CCCC(C(=O)NC3CC3)C2)cc1Cl (stereo not drawn)	none (no result: M18AAP inhibitor)
CCN(CC)c1ccc(-c2n[nH]c(=S)n2-c2ccccc2)cc1	none
CC(C)CCNC(=O)C1(O)c2ccccc2NC(=O)N1c1ccc(Cl)cc1 (stereo not drawn)	none
COc1c(/C=N/NC(N)=S)c(C)nn1-c1ccccc1	IDE inh 22 | IDE inh confirm inactive | HEK cytotox inactive
CCOc1ccc(Cl)cc1-c1cc(C(=O)NCCc2ccncc2)[nH]n1	none (no result: M18AAP inhibitor, IDE inh, PolyA inhibitor, IDE cell activ, ALR inh)
N#CCc1nc2ccc(S(=O)(=O)N3CCOCC3)cc2s1	IDE inh 46 | IDE inh confirm inactive | HEK cytotox inactive
CCN(CC)C(=O)Cn1cc(C(=O)C(=O)N2CC=C(c3ccccc3)CC2)c2ccccc21	IDE inh 19 (no result: PolyA inhibitor) | IDE inh confirm 21 | HEK cytotox inactive
Cc1cc(C)c(S(=O)(=O)C(C)C)c(=O)[nH]1	none
COc1ccc(/C=C/C(=O)NC(=S)Nc2ccc(S(=O)(=O)Nc3cc(C)on3)cc2)cc1	IDE inh 16, ALR inh inconclusive | IDE inh confirm inactive | HEK cytotox inactive
COP(=O)(CC(=O)c1ccccc1)CC(=O)c1ccccc1	none
CC(C)COP(=O)(c1ccc(N(C)C)cc1)C(O)c1ccncc1 (stereo not drawn)	none
CC(c1n[nH]c(=S)n1-c1ccc(Cl)cc1)N(C)C (stereo not drawn)	none
Cc1sc(NC(=S)NC(=O)C2CCCCC2)c(C(N)=O)c1C	none (no result: ALR inh)
COCc1ccc(C(=O)N(C)CC2CCCN(CCc3ccccc3F)C2)o1 (stereo not drawn)	none
COc1cc(/C=N/NC(=O)c2ccc(-c3ccccc3)cc2)cc(OC)c1OC	IDE inh 21 | IDE inh confirm inactive | HEK cytotox inactive
